Common to all, as to experiment: NCI-60 one-dose screen, 48 h (100 = growth as untreated, 0 = no growth, -100 = all killed)
Assay [1] deals with SR leukemia. As to conditions: 10 µM.
The test system of assay [2] is RPMI-8226 leukemia. As to conditions: 10 µM.
The test system of assay [3] is OVCAR-8 ovarian. As to conditions: 10 µM.
The subject of assay [4] is OVCAR-5 ovarian. Conditions: 10 µM.
Assay [5] deals with OVCAR-4 ovarian. Conditions: 10 µM.
The test system of assay [6] is SK-OV-3 ovarian. Conditions: 10 µM.
Assay [7] has as its system IGROV1 ovarian. As to conditions: 10 µM.
In assay [8] the test system is OVCAR-3 ovarian. As to conditions: 10 µM.
The test system of assay [9] is HS 578T breast. Conditions: 10 µM.
Assay [10] deals with NCI/ADR-RES ovarian. As to conditions: 10 µM.
Assay [11] relates to T-47D breast. Conditions: 10 µM.
For assay [12], the system named is MDA-MB-435 melanoma. Conditions: 10 µM.
Assay [13] deals with SW-620 colon. Conditions: 10 µM.
Assay [14] has as its system MCF7 breast. As to conditions: 10 µM unless noted.
Assay [15] relates to HCT-116 colon. As to conditions: 10 µM.
Assay [16] relates to HCC-2998 colon. As to conditions: 10 µM.
In assay [17] the test system is KM12 colon. Conditions: 10 µM.
Assay [18] deals with BT-549 breast. As to conditions: 10 µM.

About 83,000 compounds went through this panel and 20% of them were active in at least one assay; those are over-represented in the sample as a whole.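 Cells were grown in 96-well plates and exposed to the test compound at a single concentration for 48 hours; results are reported as percent growth, with values below 10 considered active.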 A number with no mark means an inactive call. The source made the active and inactive calls.

Regarding `O=S(=O)(O)c1cc(O)c2c(N=Cc3ccccc3O)c(S(=O)(=O)O)ccc2c1`, the growth is 95.1% in assay [1]; 97.5% in [2]; 105% in assay [3]; 103% in assay [4]; 109% in [5]; 103% in assay [6]. Further, the growth was 88.4% in assay [7]; 105% in assay [8]; 103% in assay [9]; 104% in assay [10]; 106% in assay [11]; 109% in assay [12]. Besides, the growth in assay [13] is 103%; in assay [14] it was 104%; in assay [15], 98.4%; in assay [16], 102%; in assay [17], 103%.

Consider `c1ccc(Sc2ccccc2)cc1`, for which the growth in assay [1] is 82.9%; in assay [2], 99.7%; in [3], 102%; in [4], 104%; in assay [5], 111%; in [6] it was 104%. Moreover, the growth in [7] is 117%; in assay [8], 106%; in [9], 115%; in [10] it was 112%; in [11] it was 99.6%; in assay [18], 100%. Further, the growth is 107% in [13]; 97.6% in [14]; 110% in assay [15]; 105% in assay [16]; 102% in [17].

As for `Cc1cc(N)ccc1-c1ccc(N)cc1C`, the growth was 95.2% in [1]; 108% in assay [2]; 90.7% in [3]; 98.4% in [4]; 108% in assay [5]; 96.4% in assay [6]. Also, the growth in assay [7] is 104%; in assay [8], 99.8%; in assay [9], 90.4%; in assay [10], 92.5%; in assay [11], 98.1%; in assay [12], 102%. Also, the growth in assay [13] is 101%; in assay [14], 104%; in assay [15] it was 105%; in [16], 88.4%; in assay [17], 99.7%.

Consider `CCOC(=O)Nc1cc2c(c(N)n1)N=C(c1ccccc1)CO2`, for which the growth in assay [1] is 6.89% (active); in [2], 29.3%; in [3], 14.5%; in [4], 57.4%; in assay [5] it was 49.4%; in [6], 22.8%. In addition, the growth is 25.2% in assay [7]; -28.2% (active) in [8]; 50.1% in [9]; 13.4% in assay [10]; 72.3% in assay [11]; 49.7% in assay [18]. The growth is 26.2% in assay [13]; 20.4% in [14]; 6.32% (active) in assay [15]; 23.5% in assay [16]; 5.46% (active) in [17].

As to `O=c1[nH]n(-c2ccccc2)c(=O)cc1Cl`, the growth in [1] was 87.8%; in assay [2] it was 97.5%; in [3], 101%; in [4], 104%; in [5], 112%; in assay [6], 103%. In addition, the growth in assay [7] is 102%; in assay [8], 108%; in assay [9], 111%; in assay [10], 107%; in assay [11], 97.8%; in [18], 100%. In addition, the growth in [12] was 110%; in assay [13], 102%; in [14], 96.8%; in assay [15] it was 103%; in assay [17] it was 112%.

Take `O=[N+]([O-])c1ccc(O)c(S(=O)(=O)O)c1`: the growth was 98% in assay [1]; 105% in [2]; 94.4% in assay [3]; 93.2% in [4]; 108% in assay [5]; 110% in assay [6]. Further, the growth is 130% in [7]; 109% in assay [8]; 103% in assay [9]; 109% in assay [10]; 96.5% in [11]; 128% in assay [18]. Besides, the growth is 104% in assay [13], 102% in assay [14], 101% in assay [15] and 112% in [16].

Turning to `O=C(O)CCC(=O)OC(C1CO1)C(OC(=O)CCC(=O)O)C1CO1` (stereo unspecified), the growth was 101% in assay [1]; 90.4% in [2]; 95.9% in assay [3]; 93.4% in [4]; 107% in [5]; 96.8% in assay [6]. Further, the growth in [7] is 110%; in assay [8], 103%; in assay [9] it was 113%; in [10], 109%; in assay [11], 94%; in [12], 103%. The growth is 106% in [13], 90.6% in assay [14], 99.2% in assay [15] and 108% in [16].

Regarding `NC(=O)c1ccc(N=C(N)N=C(N)N)cc1`, the growth in assay [1] is 97.4%; in [2] it was 107%; in assay [3], 98.8%; in assay [4] it was 97.8%; in assay [5], 98.2%; in assay [6], 100%. Also, the growth in [7] was 102%; in [8], 105%; in [9] it was 99.6%; in assay [10], 105%; in assay [11] it was 95.7%; in assay [18], 108%. Also, the growth in assay [13] was 104%; in [14], 92.7%; in [15], 105%; in assay [16] it was 97.7%; in assay [17] it was 99.3%.

Take `Cc1cc(C)c(CC(=O)O)c(C)c1`: the growth in assay [1] is 98.5%; in assay [2], 112%; in [3], 102%; in assay [4], 103%; in assay [5] it was 95.1%; in assay [6] it was 110%. Moreover, the growth was 108% in [7]; 104% in assay [8]; 109% in assay [9]; 103% in assay [10]; 106% in [11]; 104% in assay [12]. Moreover, the growth in [13] is 102%; in assay [14] it was 95.9%; in assay [15], 105%; in assay [16], 111%; in [17], 103%.

(Values after PubChem BioAssay (NCI).)
